# Active and inactive are the calls of the source. How the source made its calls: active means hit-call score of the fitted dose curve at least 0.9, where 1 is the maximum; inactive means score below 0.9.
# Legend:
# [1] = ATG_E_Box_CIS: Attagene CIS-FACTORIAL HepG2 Assay for human Enhancer Box (E-box) (AID 2282936); settings: HepG2 E-box cis-reporter transcription, actives raise or lower the signal
# How it was run: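 Measured 24 h post-dosing in HepG2 cells transfected with multiple cis-regulated reporter units, signal being reporter mRNA induction detected by fluorescent RT-PCR with capillary electrophoresis; gain or loss fitted against DMSO.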
# [2] = ATG_M_61_CIS: Attagene CIS-FACTORIAL HepG2 Assay for M61 Transcription Factor (Internal Marker) (AID 2282937); settings: HepG2 Attagene CIS-FACTORIAL M61 internal marker reporter; actives raise or lower the signal
# How it was run: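 Multiplexed reporter mRNA assay, HepG2 human hepatoma cells, 24 h treatment. Signal: FAM-labelled, HpaI-digested RT-PCR fragments by CE. Fit: bidirectional, baseline DMSO.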
# [3] = ATG_EGR_CIS: Attagene CIS-FACTORIAL HepG2 Assay for human Early Growth Response 1 (EGR1) (AID 2282938); settings: HepG2 Attagene CIS-FACTORIAL EGR reporter mRNA; actives raise or lower the signal
# How it was run: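 Multiplexed cis-reporter system in human hepatoma HepG2 cells, transiently transfected. Cells are dosed for 24 h; reporter transcripts are amplified, fluorescently tagged and sized by capillary electrophoresis, with DMSO as negative control.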
# [4] = ATG_M_19_CIS: Attagene CIS-FACTORIAL HepG2 Assay for M19 Transcription Factor (Internal Marker) (AID 2282939); settings: HepG2 Attagene CIS-FACTORIAL M19 internal marker reporter; actives raise or lower the signal
# How it was run: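 In this multiplexed cell assay, transiently transfected HepG2 reporter units report endogenous transcription-factor activity; after 24 hours of treatment, labelled reporter cDNA fragments are quantified by capillary electrophoresis and fitted bidirectionally against DMSO.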
# [5] = ATG_Ets_CIS: Attagene CIS-FACTORIAL HepG2 Assay for human Erythroblast Transformation Specific (ETS) (AID 2282941); settings: HepG2 ETS cis-reporter transcription, actives raise or lower the signal
# How it was run: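 Endogenous transcription factor activity read as reporter mRNA via RT-PCR and capillary electrophoresis, with gain or loss fitted bidirectionally against DMSO. Human HepG2 liver cells, transiently transfected CIS reporter constructs, 24 h exposure.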
# [6] = target: Hepatocyte nuclear factor 3-beta (Homo sapiens) (UniProt Q9Y261); experiment: ATG_FoxA2_CIS: Attagene CIS-FACTORIAL HepG2 Assay for human Forkhead box A2 (FOXA2) (AID 2282942); settings: HepG2 cis-reporter transcription factor activity, 24 h; actives raise or lower the signal
# How it was run: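 Multiplexed cis-element reporter assay in transiently transfected HepG2. Twenty-four hours post-dosing, RNA was reverse-transcribed, amplified, FAM-labelled, HpaI-digested and separated by CE. Activity gain or loss relative to DMSO.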
# [7] = ATG_FoxO_CIS: Attagene CIS-FACTORIAL HepG2 Assay for human Forkhead box O (FoxO) (AID 2282943); settings: HepG2 Attagene cis-reporter, FoxO element, mRNA; actives raise or lower the signal
# How it was run: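 HepG2 cells transiently transfected with cis-promoter-driven multiple reporter transcription units; 24 h after chemical dosing, reporter mRNA quantified by RT-PCR, fluorescent primer extension, HpaI digestion and capillary electrophoresis. Bidirectional fitting versus DMSO baseline.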
# [8] = ATG_GATA_CIS: Attagene CIS-FACTORIAL HepG2 Assay for human GATA Binding Protein (AID 2282944); settings: HepG2 GATA cis-element reporter, Attagene multiplex mRNA; actives raise or lower the signal
# How it was run: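 Measures endogenous transcription factor-driven reporter mRNA in HepG2 cells transiently carrying cis-regulated constructs. 24 h dosing; RNA via oligo(dT) reverse transcription, PCR, HpaI digestion, capillary electrophoresis; fitted relative to DMSO.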
# [9] = ATG_GLI_CIS: Attagene CIS-FACTORIAL HepG2 Assay for human Zinc Finger Protein GLI1 (AID 2282945); settings: HepG2, Attagene cis-factorial reporter mRNA, GLI element; actives raise or lower the signal
# How it was run: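 HepG2 cells transiently transfected with cis-promoter multiplexed reporter units report endogenous transcription factor activity. After 24 h chemical exposure, reporter mRNA was quantified by RT-PCR, 6-FAM labelling, HpaI digestion and capillary electrophoresis, with bidirectional fitting against DMSO.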
# [10] = ATG_ERE_CIS: Attagene CIS-FACTORIAL HepG2 Assay for Estrogen Response Element (ERE) (AID 2282940); settings: HepG2 ERE cis-reporter, Attagene RNA transcript; actives raise or lower the signal
# How it was run: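 Measuring endogenous transcription factor output, the assay doses transfected HepG2 cells for 24 hours and quantifies reporter transcripts by fluorescent RT-PCR and capillary electrophoresis, with DMSO as baseline.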
# Sequence of Hepatocyte nuclear factor 3-beta (Homo sapiens) (Q9Y261 whole entry, looked up): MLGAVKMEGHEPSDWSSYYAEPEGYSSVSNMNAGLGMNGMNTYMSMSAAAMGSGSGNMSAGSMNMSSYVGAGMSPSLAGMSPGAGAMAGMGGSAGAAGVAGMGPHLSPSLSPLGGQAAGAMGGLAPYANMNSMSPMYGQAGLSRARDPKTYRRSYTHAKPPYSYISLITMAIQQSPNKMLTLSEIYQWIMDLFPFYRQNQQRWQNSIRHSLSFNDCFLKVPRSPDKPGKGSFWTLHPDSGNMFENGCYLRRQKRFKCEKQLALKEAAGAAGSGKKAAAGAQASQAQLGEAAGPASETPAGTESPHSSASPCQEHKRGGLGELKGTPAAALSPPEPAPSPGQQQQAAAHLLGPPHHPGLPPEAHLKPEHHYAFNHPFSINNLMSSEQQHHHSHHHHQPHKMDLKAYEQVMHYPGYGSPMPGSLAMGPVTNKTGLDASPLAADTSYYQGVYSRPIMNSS
Compound,outcome [1],outcome [2],outcome [3],outcome [4],outcome [5],outcome [6],outcome [7],outcome [8],outcome [9],outcome [10],AC50 [10],AC50 [8],AC50 [3],AC50 [5],AC50 [9]
O=NO,inactive,inactive,inactive,inactive,inactive,inactive,inactive,inactive,inactive,–,–,–,–,–,–
CCCCCCCCCCCCCCCCO,inactive,inactive,inactive,inactive,inactive,–,inactive,inactive,inactive,inactive,–,–,–,–,–
O=Cc1ccccc1C=O,inactive,inactive,inactive,inactive,inactive,–,inactive,inactive,inactive,inactive,–,–,–,–,–
CSc1ccc(Oc2ccc(S(N)(=O)=O)cc2CN(C)C)cc1C,inactive,inactive,inactive,inactive,inactive,–,inactive,inactive,inactive,inactive,–,–,–,–,–
CCCC(=O)O,inactive,inactive,inactive,inactive,inactive,inactive,inactive,inactive,inactive,–,–,–,–,–,–
O=C1c2c(O)cccc2Cc2cccc(O)c21,inactive,inactive,inactive,inactive,inactive,inactive,inactive,inactive,inactive,–,–,–,–,–,–
C/C=C/C=C/C(=O)O,inactive,inactive,inactive,inactive,inactive,inactive,inactive,inactive,inactive,–,–,–,–,–,–
COC(=O)CCCC(=O)OC,inactive,inactive,inactive,inactive,inactive,inactive,inactive,inactive,inactive,–,–,–,–,–,–
CCOCCOCCO,inactive,inactive,inactive,inactive,inactive,inactive,inactive,inactive,inactive,–,–,–,–,–,–
Oc1ccc(O)cc1,inactive,inactive,inactive,inactive,inactive,–,inactive,inactive,inactive,–,35.6 µM (active),–,–,–,–
O=C(O)c1[nH]n(-c2ccc(S(=O)(=O)O)cc2)c(=O)c1N=Nc1ccc(S(=O)(=O)O)cc1,inactive,inactive,inactive,inactive,inactive,–,inactive,inactive,inactive,inactive,–,–,–,–,–
CS(=O)(=O)c1ccc([C@@H](C[C@H]2CCC(=O)C2)C(=O)Nc2cnccn2)cc1Cl,inactive,inactive,inactive,inactive,inactive,–,inactive,inactive,inactive,–,45.5 µM (active),–,–,–,–
CC(=O)S[C@H](C(=O)N[C@H]1Cc2ccccc2[C@H]2CCC[C@@H](C(=O)O)N2C1=O)C(C)C,inactive,inactive,inactive,inactive,inactive,inactive,inactive,inactive,inactive,–,–,–,–,–,–
C#CC(O)C(CC)CCCC (centres undefined),inactive,inactive,inactive,inactive,inactive,inactive,inactive,–,inactive,–,–,168 µM (active),–,–,–
CCCCOC(=O)CCCCC(=O)OCCCC,inactive,inactive,inactive,inactive,inactive,inactive,inactive,inactive,inactive,–,–,–,–,–,–
O=C(N[C@@H](c1ccccc1)[C@@H]1CCCCN1)c1cccc(C(F)(F)F)c1Cl,inactive,inactive,–,inactive,–,–,inactive,inactive,–,inactive,–,–,25.7 µM (active),33 µM (active),55.9 µM (active)
CCc1nc(N)nc(N)c1-c1ccc(Cl)cc1,inactive,inactive,–,inactive,inactive,–,inactive,inactive,inactive,inactive,–,–,32.8 µM (active),–,–
CCCCC(CC)CO (centres undefined),inactive,inactive,inactive,inactive,inactive,–,inactive,inactive,inactive,–,–,–,–,–,–
Cn1cnc2c1c(=O)[nH]c(=O)n2C,inactive,inactive,inactive,inactive,inactive,–,inactive,inactive,inactive,–,–,–,–,–,–
Cc1cn([C@H]2C=C[C@@H](CO)O2)c(=O)[nH]c1=O,inactive,inactive,inactive,inactive,inactive,–,inactive,inactive,inactive,–,–,–,–,–,–
N[C@@H](Cc1c[nH]c2ccccc12)C(=O)O,inactive,inactive,inactive,inactive,inactive,–,inactive,inactive,inactive,–,–,–,–,–,–
C=CCCCCCCCCCCCC,inactive,inactive,inactive,inactive,inactive,inactive,inactive,inactive,inactive,–,–,–,–,–,–

# — PubChem BioAssay (EPA / NIEHS)
